High-throughput results as filed in PubChem.
Sm TGR inh – qHTS Assay for the Inhibitors of Schistosoma Mansoni Peroxiredoxins. purified TGR, DTNB reduction, TNB absorbance 405 nm. 360,000 tested, 3% active. Potency, µM (doses to about 114 µM), for the others: at the top dose activity change, negative = inhibition, usual class: inhibitors. AID 485364, 2010; further: on the % scale 0 is the no-effect control and ±100 the full control effect; nearly all actives have a fitted effect of over 60% in size
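First, TGR (20 nM dispensed) and NADPH were mixed with compound. Second, a 15 min room-temperature incubation followed. Third, further NADPH and then DTNB were added to start the reaction. Finally, TNB absorbance was monitored kinetically.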
NS1 function inh – qHTS Assay for Inhibitors of Influenza NS1 Protein Function; 270,000 tested, 0.4% active; Potency, µM (doses to about 46.1 µM), for inactives: top-dose activity, positive = more growth; calls by dose curve; further: actives are rising curves; nearly all actives have a fitted effect of over 50% in size
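Recovery from NS1-induced slow growth read by OD600 in budding yeast switched to galactose assay medium (pH 6.0, -URA) at 1:100 dilution. Compound 23 nl per well; the matching strain lacking NS1 serves as control.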
FBPA Giardia inh – qHTS Assay for Inhibitors of Fructose-1,6-bisphosphate Aldolase from Giardia Lamblia. purified Giardia FBPA. A8B2U2. 290,000 tested, 0.71% active. AID 2451, 2010. Potency, µM (doses to about 59.6 µM), for inactives: top-dose activity, negative = inhibition, hits mostly inhibitors; further: on the % scale 0 is the no-effect control and ±100 the full control effect; nearly all actives have a fitted effect of over 55% in size
Target sequence (A8B2U2 whole entry, looked up): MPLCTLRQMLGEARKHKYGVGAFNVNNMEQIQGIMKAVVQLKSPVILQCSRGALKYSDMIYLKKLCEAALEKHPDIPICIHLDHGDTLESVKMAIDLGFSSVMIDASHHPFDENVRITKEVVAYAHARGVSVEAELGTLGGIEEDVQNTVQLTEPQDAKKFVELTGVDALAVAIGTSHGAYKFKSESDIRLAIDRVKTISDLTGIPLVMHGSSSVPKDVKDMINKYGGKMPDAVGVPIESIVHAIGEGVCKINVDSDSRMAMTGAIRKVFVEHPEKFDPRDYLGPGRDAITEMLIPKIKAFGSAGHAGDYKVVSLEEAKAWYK
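40 nM FBPA preincubated 10 min at RT with compound (up to 57.5 uM final), then substrate plus GAPDH/TPI/NAD/arsenate coupling and diaphorase/resazurin added. Fluorescence read after 20 min at RT, 525/598 nm.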
LmPK inh – qHTS Assay for Inhibitors of Leishmania Mexicana Pyruvate Kinase (LmPK) | Q27686 | purified LmPK, Kinase-Glo ATP luminescence, 1 h | Potency, µM (doses to about 57.5 µM), for inactives: top-dose activity change, negative = inhibition, most hits filed as inhibitors | 290,000 tested, 0.37% active; further: on the % scale 0 is the no-effect control and ±100 the full control effect
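0.1 nM LmPK, 0.5 mM PEP, 0.1 mM ADP; 50 mM imidazole pH 7.2, 7 mM MgCl2, 50 mM KCl; 1 h RT. Kinase-Glo luminescence readout, normalized to no-enzyme (full inhibition) and uninhibited wells.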
TbPYK inhibitor – qHTS of Trypanosoma Brucei Inhibitors. pyruvate kinase (Trypanosoma brucei), Q57TT1. TbPYK enzyme, Kinase-Glo Plus ATP luminescence, 45 min. Potency, µM (top dose mostly 76.8 µM), inactives show at the highest dose activity, negative = inhibition, hits mostly inhibitors. 410,000 tested, 0.12% active. AID 624173, 2012; further: on the % scale 0 is the no-effect control and ±100 the full control effect; nearly all actives have a fitted effect of over 50% in size
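In this concentration-response screen, enzyme-free wells defined baseline while DMSO plates tracked drift. Each reaction combined TbPYK, substrate, compound and 130 uM ADP for 45 min at room temperature. Kinase-Glo Plus luminescence gave the signal.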
RE007 growth inh – qHTS Assay for Inhibitors of the HIV-1 protein Vpr; S. pombe RE007 Vpr strain, BacTiter-Glo ATP luminescence, 24 h; Potency, µM (highest dose often 92.2 µM), for the others: at the highest dose activity change, negative = less growth, most hits filed as inhibitors; 360,000 tested, 0.21% active; active means well fitted falling curve with a large enough effect; inconclusive means small, poorly fitted or top-dose-only effect; inactive means no such curve, though single readings can be large or run the other way; further: on the % scale 0 is the no-effect control and ±100 the full control effect; nearly all actives have a fitted effect of over 50% in size
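Fission yeast RE007 carrying one integrated HIV-1 vpr copy, seeded at OD 0.01 in PMG+AL medium with 23 nL pinned compound. Grown 24 h at 30 degrees; viability read by BacTiter-Glo luminescence after 5 min.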
An asterisk follows results filed as active; ? = inconclusive; / = not tested or not shown; [ ] = another dose, or the depositor's remark. The list is not random: actives were taken first. Their share in the collection is about 3.5%. Unless noted, the call rests on the fitted dose curve; in most records, active means well fitted curve in the direction sought with a large enough effect; inconclusive means small, poorly fitted or top-dose-only effect, or another doubt; inactive means no such curve, though single readings can be large; an effect the other way counts as inactive or inconclusive. Potency means the concentration at half of the fitted maximal effect.

SMILES	Sm TGR inh	NS1 function inh	FBPA Giardia inh	LmPK inh	TbPYK inhibitor	RE007 growth inh
COCCCn1c(SCC(=O)NCc2ccccc2)nc2c(sc3ccccc32)c1=O	0.3%	/	/	/	5.3%	/
CCc1nc2oc3cc(OC)ccc3c(=O)c2c(=O)n1Cc1ccco1	28.2µM*	-16.5%	0.0%	-3.4%	2.6%	5.3%
O=C(CCS(=O)(=O)c1nc(-c2ccc3c(c2)OCO3)cc(C(F)(F)F)n1)Nc1ccc(Br)cc1	-8.9%	/	/	/	-2.2%	/
Cc1ccc(C(=O)C2=C(O)C(=O)N(Cc3ccco3)C2c2cccc(Br)c2)o1 (stereo not drawn)	11.2µM*	?	-8.7%	3.5%	-3.7%	-5.4%
Cc1cc(C)c(C(=O)COc2cccnc2[N+](=O)[O-])cc1C	15.8µM*	-24.9%	?	11.3%	-21.0%	-28.8%
Cc1ccc(S(=O)(=O)Cc2ccc(C(=O)NCCCN3CCCC3=O)o2)cc1	20µM*	-11.2%	-2.9%	-0.5%	-11.6%	2.9%
COc1ccccc1C(CCN(Cc1cccs1)C(C)=O)c1ccco1 (stereo not drawn)	12.6µM*	-66.5%	0.0%	0.7%	0.3%	-0.6%
Fc1ccc(CSc2nc3ccccc3[nH]2)c2ccccc12	11.8%	-48.6%	-2.5%	-0.3%	2.5%	12.6µM*
CCOC(=O)N1CCN(Cc2nc3ccc([N+](=O)[O-])cc3c(=O)n2-c2ccc(OC)cc2OC)CC1	39.8µM*	-5.9%	-3.9%	3.1%	0.1%	1.2%
O=C(N/C(=C/c1ccco1)C(=O)N1CCc2ccccc21)c1ccco1	31.6µM*	9.1%	-28.9%	0.5%	?	-2.5%
COC(=O)c1ccc(=O)c2nc3/c(=C/O)c(O)cc(=O)c3[nH]c12	50.1µM*	0.9%	-21.3%	-11.5%	0.7%	17.3%
O=C1CC(N2CCOCC2)C(=O)N1Cc1ccc(N2CCCC2=O)cc1 (stereo not drawn)	-1.4%[11.4 µM]	-7.1%	1.5%	0.6%	1.7%	-2.8%
CCCCCNC(=O)c1ccc(NS(=O)(=O)c2ccc3[nH]c(=O)[nH]c3c2)cc1	25.1µM*	7.5%	/	-1.7%	1.3%	-0.8%
C/C=C\C(=O)Nc1cccc(C2=NOC3(C2)C[C@@H](C(N)=O)N(C(=O)C2(C)CC2)C3)c1 (stereo partly drawn)	-0.7%	4.7%	2.5%	0.6%	0.5%	-0.7%
c1n[nH]c(SCCCCSc2ncn[nH]2)n1	-23.4%	5.1%	-27.0%	3.9%	2.5%	2.3%
O=C1C(C=Nc2ccccc2)=C(O)c2ccccc21	-16.6%	-49.9%	2.2%	3.55µM*	0.0%	-23.4%
CC(C)(C)C1CCc2c(sc(NC(=O)c3ccccc3F)c2C(=O)NCc2ccco2)C1 (stereo not drawn)	-1.6%	/	/	/	1.6%	/
CC1=C/C(=C(/c2ccc(O)c(C)c2)c2ccccc2S(=O)(=O)O)C=CC1=O	-24.8%	/	/	/	-0.7%	-6.5%
O=C(CSc1nc2c(sc3ccccc32)c(=O)n1CCCC(=O)NC1CCCC1)Nc1ccc(F)cc1	-2.2%	/	/	/	0.1%	/
O=C(Nc1ccc2nc(-c3ccco3)[nH]c2c1)c1cccs1	25.1µM*	-54.3%	-16.8%	-20.2%	-12.0%	-12.2%
COc1ccc(NC(=O)CSc2nc3c(oc4ccccc43)c(=O)n2-c2ccc(C)c(C)c2)cc1	-1.4%	/	/	/	-8.1%	/
CC(=O)NC(CCS(C)(=O)=O)C(=O)Nc1ccccc1 (stereo not drawn)	-8.2%	-2.3%	-0.5%	-3.4%	2.5%	22.3%
CC1=NN(c2cccc(C(=O)O)c2)C(=O)/C1=C\C=C/c1ccccc1	11.2µM*	/	-24.1%	-1.6%	?	-25.6%
CC1(C)CC(=O)C(C=Nc2ccccc2Sc2ccccc2)=C(O)C1	-1.1%	-5.9%	-6.2%	4.4%	-5.9%	20µM*
C/C(=C\C(=O)OCC(=O)NCc1ccccc1)C(=O)OCC(=O)NCc1ccccc1	-9.1%	15.6%	-6.0%	-2.6%	-7.4%	2.2%
SMILES	Sm TGR inh	NS1 function inh	FBPA Giardia inh	LmPK inh	TbPYK inhibitor	RE007 growth inh
O=C(Cn1nnc(-c2cccc(C(F)(F)F)c2)n1)NCc1ccc(F)cc1	4.0%	/	/	/	-3.6%	/
Nc1ccc(N2CCN(c3cccc(Cl)c3)CC2)cc1	1.8%	?	-15.9%	1.3%	-3.4%	-20.8%
CCOC(=O)N1CCN(C2CC(=O)N(c3ccc(Cl)c(Cl)c3)C2=O)CC1 (stereo not drawn)	20µM*	-23.0%	2.5%	-1.5%	-7.2%	11.2µM*
Fc1ccc(-n2ncc3c(NCCCc4ccccc4)ncnc32)cc1	3.6%	/	/	/	2.9%	/
C/C(=N\NC(=O)c1cc(-c2ccco2)nc2ccccc12)c1cccnc1	10µM*	10.5%	-4.5%	9.0%	-0.5%	-13.3%
COCCCn1c(SCC(=O)NC2CCCC2)nnc1-c1ccco1	39.8µM*	9.9%	6.4%	4.5%	-3.9%	10.8%
CCC(=O)N(CC)C1=C(O)c2ccccc2C(=O)C1=O	0.282µM*	-145.5%	7.92µM*	25.1µM*	?	?
CC(C)c1cc2c(c(O)c1O)[C@@]13CCCC(C)(C)C1CC2OC3=O (stereo partly drawn)	2.82µM*	18.7%	5.01µM*	15.8µM*	?	-10.7%
c1ccc(-c2nc(N3CCOCC3)s[n+]2-c2ccccc2)cc1	-15.5%	-3.5%	8.6%	-18.7%	2.51µM*	/
O=C(O)c1ccc(-c2ccc(/C=c3/sc4nc5ccccc5n4c3=O)o2)cc1Cl	28.2µM*	0.4%	-2.0%	9.2%	?	7.4%
CCN1/C(=C/C=C/C=C/c2sc3ccccc3[n+]2CC)Sc2ccccc21	50.1µM*	3.6%	?	?	?	/
CCOc1ccc(N(CC(=O)Nc2ccccc2CC)S(=O)(=O)c2c(C)[nH]c(=O)[nH]c2=O)cc1	-0.3%	/	/	/	0.1%	/
O=C(O)C1(c2ccccc2)CCN(S(=O)(=O)c2ccc(Br)cc2)CC1	89.1µM*	-7.1%	15.5%	7.5%	-0.5%	9.8%
Cc1ccc(NC(=O)Cn2c(=O)n(-c3ccc(Cl)c(Cl)c3)c(=O)c3c(C)c(C)sc32)c(C)c1	5.5%	/	/	/	-4.9%	/
COc1ccc(S(=O)(=O)Nc2cccc(-c3ccc(N4CCC(C)CC4)nn3)c2)c(OC)c1	-2.5%	/	/	/	-4.9%	/
COc1ccc2noc3c2c1C(=O)c1ccccc1-3	/	/	/	/	?	-26.6%
COc1ccc(CNC(=O)CS(=O)Cc2nc(-c3ccc(C)cc3)oc2C)cc1 (stereo not drawn)	50.1µM*	4.2%	7.1%	9.5%	2.7%	5.9%
O=C(NC(=S)Nc1ccc(CN2CCCCC2)cc1)c1ccco1	/	5.9%	-29.9%	2.5%	-0.7%	-0.8%
Cc1csc2ncc(C(=O)NCc3ccco3)c(=O)n12	44.7µM*	0.7%	-0.9%	1.7%	-1.7%	-12.0%
